{
  "source": "PubChem BioAssay AID463082",
  "about": "(The Scripps Research Institute Molecular Screening Center, 2010)",
  "note": "The campaign covered roughly 330,000 compounds. About 4,900 (1.5%) were called active. The list comes from a sample in which actives are over-represented; it also holds similar structures and randomly drawn compounds. Values without a mark were called inactive.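 The calls were made as follows: active = inhibition above the mean inhibition across the screen plus 3 SD (cut at about 25% in these data); inactive = the rest.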",
  "data": [
    {"target": "Platelet-activating factor acetylhydrolase (Homo sapiens) (UniProt Q13093)", "sequence (Q13093 whole entry, looked up)": "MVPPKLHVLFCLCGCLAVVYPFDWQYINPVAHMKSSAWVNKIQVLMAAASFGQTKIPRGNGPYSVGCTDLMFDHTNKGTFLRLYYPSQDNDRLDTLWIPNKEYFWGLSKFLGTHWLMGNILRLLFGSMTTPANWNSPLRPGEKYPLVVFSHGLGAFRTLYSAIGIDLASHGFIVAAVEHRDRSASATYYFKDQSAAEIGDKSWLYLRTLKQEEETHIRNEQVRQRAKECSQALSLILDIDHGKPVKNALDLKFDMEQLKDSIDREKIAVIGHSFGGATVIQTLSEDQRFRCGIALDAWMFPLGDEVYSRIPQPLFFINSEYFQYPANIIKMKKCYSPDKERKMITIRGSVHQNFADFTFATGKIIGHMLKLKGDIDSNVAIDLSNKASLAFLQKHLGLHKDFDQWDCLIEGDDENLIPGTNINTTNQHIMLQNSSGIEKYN", "experiment": "inhibition of plasma PAF acetylhydrolase – biochemical, fluorescence polarization, human, primary screen (AID 463082);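 also: inhibitors block binding of the rhodamine activity-based probe so polarization drops; 0% = enzyme with DMSO and 100% = wells lacking pPAFAH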", "details": "recombinant pPAFAH, FP-rhodamine probe fluorescence polarization; at 3.39 µM; hits give high values", "values": [
      {"smiles": "CN=C1S/C(=C\\c2c(OC)cc(OC)cc2OC)C(=O)N1C", "inhibition": "-0.42%"},
      {"smiles": "Cc1cc(/C=N/NC(=O)CC2(C)OCCO2)c(C)n1-c1ccc(Cl)c(Cl)c1", "inhibition": "27.6% (active)"},
      {"smiles": "CCS(=O)(=O)c1ccc(-c2cccc(NC(=O)c3ccc(Br)o3)c2)nn1", "inhibition": "-0.56%"},
      {"smiles": "CC(=O)N1CCN(c2ccc(NCc3ccc(C(C)C)cc3)cc2)CC1", "inhibition": "30.8% (active)"},
      {"smiles": "C=CCn1c(=S)[nH]c2nc3c(cc2c1=O)COC(C)(C)C3", "inhibition": "-1.93%"},
      {"smiles": "CC1C(=O)Nc2ccc(S(=O)(=O)N3CCN(c4ccccc4F)CC3)cc2NC1=O", "note": "(centres undefined)", "inhibition": "7.62%"},
      {"smiles": "O=C1NN(c2ccccc2)C(=O)/C1=C/c1ccc(-c2cccc(C(=O)O)c2)o1", "inhibition": "18.6%"},
      {"smiles": "CN(C)S(=O)(=O)N1CCC(Oc2cccc(C(=O)NCCCC3CCCC3)c2)CC1", "inhibition": "3.19%"},
      {"smiles": "COc1ccc(CCOC(=O)CNC(=O)c2ccc(Cl)cc2Cl)cc1", "inhibition": "-0.13%"},
      {"smiles": "CC1CCC(NC(=O)C2c3ccccc3C(=O)N2Cc2ccc3c(c2)OCO3)CC1", "note": "(centres undefined)", "inhibition": "-0.02%"},
      {"smiles": "Cc1cccc(-c2nc(Nc3ccc(O)cc3)c3ccccc3n2)c1", "inhibition": "26.7% (active)"},
      {"smiles": "CN(C)[C@@H]1C(=O)C(C(N)=O)=C(O)[C@@]2(O)C(=O)C3=C(O)c4c(O)ccc(Cl)c4[C@@H](O)[C@H]3C[C@@H]12", "inhibition": "49.4% (active)"},
      {"smiles": "O=C(O)c1cccc(NC(=S)N/N=C/c2c[nH]c3ccccc23)c1", "inhibition": "26.4% (active)"},
      {"smiles": "CCOC(=O)c1sc(NC(=O)COc2ncnc3ccccc23)c(C(=O)OCC)c1C", "inhibition": "0.72%"},
      {"smiles": "Cc1c(C(=O)N/N=C/c2ccccc2)[nH]c2c([N+](=O)[O-])cccc12", "inhibition": "2.71%"},
      {"smiles": "COc1ccc(C(CNC(=O)c2cccc(NS(=O)(=O)c3ccc(C)c(F)c3)c2)N2CCCC2)cc1", "note": "(centres undefined)", "inhibition": "5.75%"},
      {"smiles": "Cc1cc(NC(=O)CSC2=NS(=O)(=O)c3cc(Cl)ccc3N2)no1", "inhibition": "-4.37%"},
      {"smiles": "CC(=O)N1CCN(C(=O)c2cccc(S(=O)(=O)Nc3ccc(C)cc3)c2)CC1", "inhibition": "19.9%"},
      {"smiles": "COc1cc([N+](=O)[O-])ccc1NC(=O)COC(=O)CCOc1ccc(C)cc1", "inhibition": "6.88%"},
      {"smiles": "N#CC1=C(N)Oc2cc(O)ccc2C1C1CCCCC1", "note": "(centres undefined)", "inhibition": "2.82%"},
      {"smiles": "Cc1ccc(S(=O)(=O)NCc2csc(C)n2)c(C)c1", "inhibition": "57.6% (active)"},
      {"smiles": "OCCC1CN(Cc2cccc(O)c2)CCN1CCc1ccccc1", "note": "(centres undefined)", "inhibition": "-5.11%"},
      {"smiles": "CCN(CCCNC(=O)C1CCN(S(=O)(=O)c2cnc[nH]2)CC1)c1ccccc1", "inhibition": "-2.66%"},
      {"smiles": "CCCCc1nc(NCCN)c(C#N)c2c1CSC(C)(C)C2", "inhibition": "4.91%"},
      {"smiles": "O=C(COC(=O)c1ncc(Cl)c(Cl)c1Cl)NCc1ccccc1", "inhibition": "14.3%"},
      {"smiles": "O=C(NC(=S)Nc1ccc(Cl)c(C(=O)O)c1)c1cncc(Br)c1", "inhibition": "0.25%"},
      {"smiles": "COC(=O)c1cccc(N(C(=O)c2ccco2)C(C(=O)NC2CCCC2)c2ccco2)c1", "note": "(centres undefined)", "inhibition": "-7.26%"},
      {"smiles": "CN(CC(=O)N1CCN(c2ccccc2)CC1)S(=O)(=O)c1cccs1", "inhibition": "-1.58%"},
      {"smiles": "O=C(NCc1ccccc1CN1CCCC1)c1cccc(S(=O)(=O)Nc2ccc(F)cc2)c1", "inhibition": "31.6% (active)"},
      {"smiles": "CC(=O)Nc1ccc(NC(=O)C2CCCN(S(=O)(=O)c3ccc(Cl)cc3)C2)cc1", "note": "(centres undefined)", "inhibition": "0.93%"},
      {"smiles": "COc1cc(C(=O)NCC(=O)NCCSc2ccc(Br)cc2)cc(OC)c1OC", "inhibition": "2.53%"},
      {"smiles": "CCOC(=O)NNc1cc(C(F)(F)F)ccn1", "inhibition": "3.11%"},
      {"smiles": "CCOC(=O)c1c(C)oc(C)c(C(=O)OCC)c1=O", "inhibition": "-1.33%"},
      {"smiles": "O=S(=O)(c1ccc(Cl)cc1)c1nc(-c2ccco2)oc1N1CCCCC1", "inhibition": "-3.3%"},
      {"smiles": "Cc1ccccc1Cn1nc(C)c(NC(=O)C(F)(F)F)c1C", "inhibition": "-5.3%"},
      {"smiles": "CCC(=O)Nc1ccccc1N1CCN(S(C)(=O)=O)CC1", "inhibition": "1.48%"},
      {"smiles": "Cc1ccc(O/C=C2\\OC(=O)c3ccccc32)cc1", "inhibition": "-0.55%"},
      {"smiles": "Cc1snc(SCc2c(F)cccc2Cl)c1C#N", "inhibition": "24.7% (active)"},
      {"smiles": "O=C(COc1ccccc1)N1CCN=C1SCc1cccc(F)c1", "inhibition": "4.42%"},
      {"smiles": "Cn1c(=O)c2c(nc(N3CCCCCC3)n2CC(O)COc2ccc(Cl)cc2)n(C)c1=O", "note": "(centres undefined)", "inhibition": "4.56%"},
      {"smiles": "Cc1cc(=O)[nH]c(SCc2cccc(F)c2)n1", "inhibition": "-3.14%"},
      {"smiles": "COc1ccc(-n2cnnc2SCC(=O)Nc2cccc(S(N)(=O)=O)c2)cc1", "inhibition": "3.84%"},
      {"smiles": "O=C(OCC1OC(Oc2ccc(O)cc2)C(O)C(O)C1O)c1ccccc1", "note": "(centres undefined)", "inhibition": "3.51%"},
      {"smiles": "CN1CCN(c2ccc(S(=O)(=O)N3CCCCC3)cc2NC(=O)Cc2ccccc2F)CC1", "inhibition": "-3.62%"},
      {"smiles": "CCN1C(=O)/C(=C2/Sc3ccccc3N2CCCS(=O)(=O)O)SC1=S", "inhibition": "28.1% (active)"},
      {"smiles": "NC(=O)c1c(NC(=O)CSc2nnc(-c3ccco3)n2N)sc2c1CCCC2", "inhibition": "24.9% (active)"},
      {"smiles": "CCN(CC)S(=O)(=O)c1ccc(N2CCOCC2)c(NC(=O)C2COc3ccccc3O2)c1", "note": "(centres undefined)", "inhibition": "1.62%"},
      {"smiles": "O=C(Cc1ccccc1)NC(=S)Nc1ccc(N2CCCCC2)cc1", "inhibition": "28.6% (active)"},
      {"smiles": "CCc1cccc(C)c1NC(=O)CSc1nnc(-c2ccco2)n1N", "inhibition": "-2.12%"},
      {"smiles": "Cc1cccc(C)c1NC(=O)CNC(=O)Cc1ccc(Br)cc1", "inhibition": "1.92%"},
      {"smiles": "O=C1Cc2cc(S(=O)(=O)Nc3cccc(F)c3)ccc2N1", "inhibition": "24.4%"},
      {"smiles": "Cc1ccc(S(=O)(=O)N2CCN(C(=O)COC(=O)CNC(=O)c3ccc(C(C)(C)C)cc3)CC2)c(C)c1", "inhibition": "18%"},
      {"smiles": "CCOC(=O)c1c(N=CN(C)C)c(C#N)c2n1CCCC2", "inhibition": "-0.32%"},
      {"smiles": "CC(Oc1ccccc1)C(=O)Nc1oc(-c2ccco2)c(-c2ccco2)c1C#N", "note": "(centres undefined)", "inhibition": "28.7% (active)"},
      {"smiles": "COc1cc(CNC2CCCC2)c(Br)cc1OCc1ccccc1", "inhibition": "1.42%"},
      {"smiles": "CC(C)c1ccc(NC(=S)NNc2ccc(Cl)c(C(=O)O)c2)cc1", "inhibition": "38.3% (active)"},
      {"smiles": "COC(=O)C1(CCSC)NC(c2ccc(OC)cc2OC)C2C(=O)N(c3cccc(C(C)=O)c3)C(=O)C21", "note": "(centres undefined)", "inhibition": "8.06%"},
      {"smiles": "CC(=O)Nc1cccc(C(=O)OCC(=O)Nc2nnc(-c3ccccc3)o2)c1", "inhibition": "5.98%"},
      {"smiles": "COC(=O)CCCC1=CC2=CC(=O)C(C)(OC(=O)c3cccs3)C(=O)C2=CN1c1cccc(C#N)c1", "note": "(centres undefined)", "inhibition": "7.86%"}
    ]}
  ]
}
